PubChem BioAssay (Tox21)
Inconclusive results are not listed. Active and inactive are the calls of the source. Unless noted, the call rests on the fitted dose curve; in most records, active means well fitted curve in the direction sought with a large enough effect in the repeat runs; inconclusive means weak or mixed curves; inactive means no such curve, though single readings can be large; an effect the other way counts as inactive or inconclusive.

Experiments:
[1] = qHTS assay to identify small molecule agonists of the farnesoid-X-receptor (FXR) signaling pathway - cell viability counter screen (AID 743218); further: nearly all actives have a fitted effect of over 45% in size
Method in brief: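 Viability of FXR-bla HEK 293T cells is measured by ATP-based CellTiter-Glo luminescence following 16 h compound treatment at 37 C and a prior 2 h room-temperature beta-lactamase substrate step.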

[2] = qHTS assay to identify small molecule antagonists of the farnesoid-X-receptor (FXR) signaling pathway - cell viability counter screen (AID 743221; active means well fitted cell-killing curve with a large enough effect in the repeat runs, not every such curve was filed as active; further: nearly all actives have a fitted effect of over 50% in size)
Method in brief: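 Cytotoxicity counter screen run in the FXR-bla reporter wells: HEK 293T cells exposed to compound with 50 uM (final) chenodeoxycholic acid for 16 h, 37 C, then viability measured by CellTiter-Glo luminescence after 30 min, room temperature.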

[3] = qHTS assay to identify small molecule antagonists of the peroxisome proliferator-activated receptor delta (PPARd) signaling pathway - cell viability counter screen (AID 743213); further: nearly all actives have a fitted effect of over 50% in size
Method in brief: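 Same-well viability: cells pre-incubated 5 h, dosed with compound plus 300 nM L165041, kept 17 h at 37 C, FRET substrate 2 h RT, then CellTiter-Glo 30 min RT and luminescence.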

[4] = qHTS assay to identify small molecule agonists of the vitamin D receptor (VDR) signaling pathway - cell viability counter screen (AID 743224); further: series mostly up to about 63 µM; nearly all actives have a fitted effect of over 50% in size
Method in brief: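 Compounds were pin-transferred onto VDR-bla cells plated 4 h earlier; following 16 h incubation at 37C, cell viability was quantified by CellTiter-Glo luminescence after 30 min at room temperature.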

[5] = molecular target: Bile acid receptor (Homo sapiens) (UniProt Q96RI1); assay: qHTS assay to identify small molecule antagonists of the farnesoid-X-receptor (FXR) signaling pathway (AID 743217; active means well fitted inhibition curve with a large enough effect in the signal ratio in the repeat runs, not every such curve was filed as active; the % refers to the signal ratio)
Method in brief: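 Screen of the Tox21 10K library in quantitative HTS format using FXR-UAS-bla HEK 293T reporter cells. Agonist chenodeoxycholic acid, 50 uM final, added with compounds; 16 h incubation at 37 °C; beta-lactamase FRET fluorescence measured.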

[6] = molecular target: Vitamin D3 receptor (Homo sapiens) (UniProt P11473); assay: qHTS assay to identify small molecule agonists of the vitamin D receptor (VDR) signaling pathway (AID 743222; calls by dose curve)
Method in brief: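 Fluorescence from cleaved LiveBLAzer B/G FRET substrate served as readout. VDR-bla cells had been treated 16 h at 37C with test compounds in DMSO, following a 4 h settling period, and substrate was loaded for 2 h at RT.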

[7] = molecular target: Vitamin D3 receptor (Homo sapiens) (UniProt P11473); assay: qHTS assay to identify small molecule antagonists of the vitamin D receptor (VDR) signaling pathway (AID 743223; active means well fitted inhibition curve with a large enough effect in the signal ratio in the repeat runs, not every such curve was filed as active; the % refers to the signal ratio)
Method in brief: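 Antagonist mode: compound added to VDR-bla cells alongside agonist 1alpha,25-dihydroxyvitamin D3 (3 nM final), incubation 16 h at 37C. Read-out is LiveBLAzer FRET fluorescence, 2 h at room temperature.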

Measured: outcome

Sequence of Vitamin D3 receptor (Homo sapiens) (P11473 whole entry, looked up): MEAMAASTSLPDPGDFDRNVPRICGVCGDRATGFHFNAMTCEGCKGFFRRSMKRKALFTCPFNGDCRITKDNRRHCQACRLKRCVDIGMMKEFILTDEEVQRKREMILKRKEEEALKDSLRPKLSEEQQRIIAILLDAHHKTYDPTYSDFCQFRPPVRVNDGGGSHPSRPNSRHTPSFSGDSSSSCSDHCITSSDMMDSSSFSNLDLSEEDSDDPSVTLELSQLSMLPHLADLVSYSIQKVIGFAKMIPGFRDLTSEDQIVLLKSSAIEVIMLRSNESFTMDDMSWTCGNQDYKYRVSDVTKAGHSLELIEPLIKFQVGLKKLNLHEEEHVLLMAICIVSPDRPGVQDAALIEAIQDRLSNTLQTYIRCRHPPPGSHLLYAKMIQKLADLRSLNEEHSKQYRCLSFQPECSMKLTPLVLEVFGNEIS
Sequence of Bile acid receptor (Homo sapiens) (Q96RI1 whole entry, looked up): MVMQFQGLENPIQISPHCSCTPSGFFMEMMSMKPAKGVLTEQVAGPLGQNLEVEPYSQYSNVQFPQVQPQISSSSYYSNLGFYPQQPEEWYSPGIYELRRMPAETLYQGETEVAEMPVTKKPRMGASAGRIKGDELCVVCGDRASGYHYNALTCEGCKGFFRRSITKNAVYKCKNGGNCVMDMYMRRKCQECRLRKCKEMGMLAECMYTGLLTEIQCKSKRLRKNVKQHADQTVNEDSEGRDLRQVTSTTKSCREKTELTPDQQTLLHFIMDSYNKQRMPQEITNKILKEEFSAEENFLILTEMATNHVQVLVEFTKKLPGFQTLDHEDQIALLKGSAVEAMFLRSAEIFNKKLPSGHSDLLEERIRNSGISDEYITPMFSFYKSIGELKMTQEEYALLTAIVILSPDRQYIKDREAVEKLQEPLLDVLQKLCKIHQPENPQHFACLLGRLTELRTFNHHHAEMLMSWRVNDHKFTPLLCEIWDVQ

COCCCOc1cc(C[C@@H](C[C@H](N)[C@@H](O)C[C@H](C(=O)NCC(C)(C)C(N)=O)C(C)C)C(C)C)ccc1OC
inactive: [1] | [2]

O=Cc1ccc(C(=O)O)cc1
inactive: [3] | [1] | [2] | [4]

CCCCN1C(=O)c2ccccc2C1=O
not listed: [3] | [7]
inactive: all other assays above

C=CCn1cc[n+](C)c1
not listed: [5] | [6]
inactive: all other assays above

CC(C)OCCO
inactive: [1] | [2] | [7] | [4]

CC(CC(=O)Cl)CC(C)(C)C (centres undefined)
inactive: [1] | [2] | [6] | [4]
